Experimental data as given in PubChem BioAssay AID743279 (National Center for Advancing Translational Sciences (NCATS), 2014).
Screen size: about 360,000 compounds; about 17,000 (4.7%) were called active. Roughly 5% stayed inconclusive and do not appear here. This is one part of a sample in which actives are shown more often than they occur. Values without a mark were called inactive. No stated cut-off is given here; in the data, active means activity change below about -50%; inconclusive means mostly about -30% to -49%; inactive means weaker than that.

Test: qHTS for Inhibitors of Inflammasome Signaling: IL-1-beta AlphaLISA Primary Screen
Settings: THP-1 LPS/ATP IL-1B secretion, 16 h; at 57.5 µM, hits give low values
In short: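 Secreted IL-1B measured by AlphaLISA bead assay after 16 h compound exposure of THP-1 cells; compounds (final up to 57.5 uM) added 1 h before LPS (250 ng/mL) and ATP (1.25 mM) stimulation; lower signal means less secretion.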
On the % scale 0 is the no-effect control and ±100 the full control effect.

**Q.** Which activity change does the source give for `CCOCCCNC(=O)C1(O)c2cc(Br)ccc2NC(=O)N1c1ccc(C)c(C)c1` (stereo unspecified) here?
**A.** 29.6%

**Q.** Which activity change does the source give for `C=CCSc1nnc(NC(=O)c2ccc(NC(C)=O)cc2)s1` here?
**A.** 1.35%

**Q.** Which activity change does the source give for `O=C1CCCC2=C1C(c1cccs1)CC(=O)N2c1ccc(F)cc1` (stereo unspecified) here?
**A.** 20.1%

**Q.** With `CC(=O)Nc1ccc(C=Cc2ccc([N+](=O)[O-])cc2)cc1` as the compound, how does the activity change read?
**A.** -18.6%

**Q.** For `Cc1ccc(N2CCN(c3ccc([N+](=O)[O-])cn3)CC2)c(C)c1`, which activity change is on record?
**A.** -8.34%

**Q.** With `O=C(Nc1cccc(F)c1)NC1CCCc2ccccc21` (stereo unspecified) as the compound, how does the activity change read?
**A.** -9.52%

**Q.** For `Cc1cccc(C2c3[nH]c4ccccc4c3CCN2C(=O)c2cc(-c3cccn3C)n[nH]2)n1` (stereo unspecified), which activity change is on record?
**A.** -60% (active)

**Q.** Which activity change does the source give for `CCC(CO)Oc1cc(NC(=O)c2cccc3ccccc23)c2ncn(C(C)C)c2c1` (stereo unspecified) here?
**A.** -67.6% (active)

**Q.** With `Nc1cc(=O)c2[nH]cnc2[nH]1` as the compound, how does the activity change read?
**A.** 17.6%

**Q.** For `Cc1ccc(S(=O)(=O)N2CCC(C(=O)N3CCCCCCC3)CC2)cc1`, which activity change is on record?
**A.** -8.84%

**Q.** Which activity change does the source give for `COc1ccccc1/C=N\Nc1cc(C)nc(-n2nc(C)cc2C)n1` here?
**A.** -99% (active)

**Q.** With `COc1ccc(S(=O)(=O)N2CCN(C(C)C(=O)Nc3ccc(C(C)C)cc3)CC2)cc1` (stereo unspecified) as the compound, how does the activity change read?
**A.** -16.4%

**Q.** With `Cc1ccc(N(NC(=O)C(C)(C)O)C(=O)c2ccccc2)cc1C` as the compound, how does the activity change read?
**A.** 38.2%

**Q.** For `O=[N+]([O-])c1ccc(COc2ccccc2CN2CCOCC2)cc1`, which activity change is on record?
**A.** -17.6%

**Q.** With `CC(=O)Nc1cccc(-c2ccnc3c2CC(C)(C(=O)NCc2ccco2)O3)c1` (stereo unspecified) as the compound, how does the activity change read?
**A.** 78.5%

**Q.** Which activity change does the source give for `COC(=O)c1ccc2nc(-c3ccc(OC)c(OC)c3)c(Cc3ccccc3)n2c1` here?
**A.** -9.54%

**Q.** For `O=[N+]([O-])c1ccc(CN2CC(N3CCC(c4ccccc4)CC3)CS2(=O)=O)cc1` (stereo unspecified), which activity change is on record?
**A.** -10.2%

**Q.** Which activity change does the source give for `O=C(CSc1cccc[n+]1[O-])c1ccc(Cl)cc1` here?
**A.** -5.03%

**Q.** Which activity change does the source give for `Cc1onc(-c2ccccc2)c1-c1nnc(COC(=O)c2ccc(N(C)C)cc2)o1` here?
**A.** 21.8%

**Q.** For `O=C(CSc1ncn[nH]1)Nc1ccc(Br)cc1Br`, which activity change is on record?
**A.** -53.6% (active)

**Q.** For `COc1cc(/C=C2/C(=O)ON=C2C)ccc1OCc1cccc(F)c1`, which activity change is on record?
**A.** -6.27%

**Q.** Which activity change does the source give for `Cc1ccc(N2C(=O)C(CC(=O)Nc3cccc(F)c3)N(CCc3ccncc3)C2=O)cc1` (stereo unspecified) here?
**A.** -0.0392%

**Q.** With `O=S(=O)(N1CCCCC1)N1CCNCC1` as the compound, how does the activity change read?
**A.** 18.8%

**Q.** Which activity change does the source give for `CCOc1ccc(C(=O)Nc2ccncc2)cc1` here?
**A.** -73.6% (active)

**Q.** For `CCOCC(=O)Nc1ncc(S(=O)(=O)c2ccc([N+](=O)[O-])cc2)s1`, which activity change is on record?
**A.** 20.1%

**Q.** With `CC(C)NC(=O)C1(C)CCCCN1Cc1cccc(C(F)(F)F)c1` (stereo unspecified) as the compound, how does the activity change read?
**A.** 12.4%
